High-throughput results as filed in PubChem BioAssay.
A selection: hits, their analogues and other compounds. The true share with any hit is near 4.8%.
SKKanGAS inh: blocks kanamycin growth of S. pyogenes SKKanGAS strain | BacTiter-Glo, 6 h | inhibition, % at 7.5 µM | hit rate 1.3% among 300,000 | AID 1662;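 active = mean replicate score, as percent of positive control median, at least 50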;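 also: strain carries kanamycin resistance gene driven by streptokinase promoter and grows in 40 µg/ml kanamycin; loss of luminescence reflects streptokinase promoter inhibition or plain growth inhibition; 0% = median of DMSO wells and 100% = positive control at its reference dose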
tim23-1 inh: inhibits growth of tim23-1 mutant yeast. S. cerevisiae tim23-1 growth, BacTiter-Glo luminescence, 24 h. inhibition, % at 20 µM. hit rate 1.3% among 330,000. AID 463212;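 active = growth inhibition of the mutant yeast at or above 50%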;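 also: temperature-sensitive mutant grown at 25 °C; plate controls were DMSO-treated mutant yeast for no effect and medium wells lacking yeast for full effect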
PfHsp90 set2: inhibits growth of yeast expressing Plasmodium falciparum Hsp90; S. cerevisiae expressing PfHsp90, BacTiter-Glo ATP, 48 h; yeast lacking PDR1 and PDR3 efflux regulators; inhibition, % at 9.4 µM; AID 504621; hit rate 0.32% among 310,000;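 active = every replicate shows inhibition above about 80%, whatever the replicate mean, limit read from the data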;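 also: 0% = DMSO neutral controls and 100% = 20 µM radicicol positive controls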
tim10-1 inh: growth inhibitors of tim10-1 mutant yeast; S. cerevisiae tim10-1 ts strain growth, BacTiter-Glo, 24 h; hit rate 2.2% among 330,000; inhibition, % at 20 µM;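 active = inhibition of at least 40%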;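 also: mutant grown at 25 °C; 0% = DMSO wells with yeast and 100% = wells holding no yeast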
TIM10 inh: growth inhibitors of TIM10 yeast strain; AID 463195; hit rate 1.4% among 330,000; inhibition, % at 10 µM; S. cerevisiae TIM10 strain growth, BacTiter-Glo luminescence, 24 h;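 active = inhibition of 40% or more at the single tested concentration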;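 also: wild-type TIM10 isogenic control strain grown at permissive 25 °C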
NALP1 inh: NALP1 inhibition | S. cerevisiae NALP1/ASC/caspase-1 growth, X-gal OD620, 72 h | inhibition, % at 10 µM | hit rate 0.61% among 280,000 | AID 2071; in the data active = inhibition mostly above about 24%, no sharp cut-off; inactive = mostly below about 32%
The depositor's hits bear a star; nt = no result shown.

SMILES | SKKanGAS inh | tim23-1 inh | PfHsp90 set2 | tim10-1 inh | TIM10 inh | NALP1 inh
CC(C)(C)SC(=O)CC1NS(=O)(=O)OC2CCCCC12 (stereo not drawn) | -3.7 | 19.4 | 15.3 | 8.3 | 5.4 | 11.6
CC(=O)Nc1ccc2c(c1)Cc1cc(N3C(=O)C=CC3=O)ccc1-2 | nt | nt | 115.8* | nt | nt | nt
ClC(Cl)c1nnc(-c2ccccc2)c(-c2c[nH]c3ccccc23)n1 | 11.3 | 23.1 | -10.8 | 24.3 | 15.3 | 23.3
CCOc1cc(/C=N/O)cc(Br)c1OCC | -3.4 | -0.2 | -137.5 | 17.9 | 9.2 | 7.6
COC(=O)c1nc(NC(=S)NC(=O)c2cccs2)sc1C | 59.6* | 24.3 | nt | 16.3 | 15.4 | 7.2
CCN(CC)CCCNC(=O)c1cn(CCOC)c(=O)c2c1c1ccccc1n2C | nt | 8.6 | 11.4 | 12.0 | 6.3 | 30.6*
CCc1ccc(/C=C/C(=O)c2cc(Br)ccc(=O)c2O)cc1 | 105.9* | 11.5 | 65.5 | 17.9 | 15.5 | 17.0
CC(C)c1c(C(=O)N/N=C/c2cccc(OCc3ccccc3)c2)nnn1-c1nonc1N | 80.9* | 24.3 | -12.3 | 37.5 | 8.1 | 15.5
CCCOC(=O)c1ccc(Oc2c(-c3ccc(OC)cc3O)n[nH]c2C)cc1 | 61.2* | 20.2 | 2.1 | 23.7 | 16.3 | 4.3
CN1CCN(S(=O)(=O)c2cccs2)CC1 | -1.7 | 1.3 | -7.4 | 2.0 | -6.0 | -6.9
CC1CCCCC1NC(=O)C1CCN(S(=O)(=O)c2ccc3c(c2)CCC(=O)N3)CC1 (stereo not drawn) | -5.5 | -15.9 | -10.0 | -6.0 | 4.3 | 32.3*
C/C(=N\NC(=S)Nc1c(C)cccc1C)c1ccc(O)cc1 | 13.7 | 27.0 | 20.3 | 12.0 | -9.6 | 6.8
O=C(Nc1ccc(Oc2cccnc2)cc1)C1CCN(Cc2cccc(Cl)c2)CC1 | -2.5 | -20.2 | 1.2 | 20.6 | -22.0 | 35.9*
Cc1noc(C)c1NC(=O)N(C)C[C@H]1Oc2c(NC(=O)Cc3ccccc3)cccc2C(=O)N([C@H](C)CO)C[C@@H]1C | nt | 11.5 | 4.9 | 17.7 | -0.7 | nt
CC(=O)N1N=C(c2ccc(C(C)(C)C)cc2)OC1(C)C | -20.2 | 16.8 | -3.6 | -2.9 | 0.9 | 31.0
CCCCCCCC/C=C\CCCCCCCC(=O)O | 2.4 | 2.1 | -24.6 | -3.6 | -21.6 | 8.3
NS(=O)(=O)c1ccc(Nc2nc(-c3ccc(O)cc3O)cs2)cc1 | -9.5 | 10.6 | -3.0 | -1.4 | -3.1 | -12.2
CCc1sc(C(=O)Nc2nc(-c3ccccn3)cs2)cc1C | nt | 25.4 | 106.8* | 10.0 | 12.3 | nt
COc1cc(NC(=S)Nc2ccccn2)cc(OC)c1OC | -11.0 | 0.1 | -30.8 | 32.9 | 9.2 | 5.0
O=C(N[C@H](CO)[C@H](O)c1ccc([N+](=O)[O-])cc1)C(Cl)Cl | 100.9* | 14.3 | -6.4 | 5.6 | 0.4 | nt
O=C(Nc1nc(-c2ccccn2)cs1)c1cc2ccccc2o1 | 103.9* | 19.9 | 104.9* | 12.6 | 21.3 | -35.3
COCCN(Cc1cc2cc(C)ccc2n2nnnc12)C(=S)Nc1ccccc1C | 1.7 | 7.8 | -13.5 | 22.5 | 15.1 | 23.6*
CCOC(=O)c1cnc2c(N=Nc3cccc(Cl)c3)c(N)nn2c1N | nt | nt | nt | nt | nt | 83.5*
O=C1C=CC(=O)N1c1ccc2c(c1)Cc1cc(F)ccc1-2 | nt | nt | 115.6* | nt | nt | nt
O=C(Nc1nc2ccccc2n1CCOc1ccccc1)c1ccco1 | 77.1* | 20.5 | -16.7 | 19.4 | 25.1 | 25.6
Cc1ccc(C(=O)CC(=O)COc2ccc(Cl)cc2C)cc1 | 101.0* | 1.1 | -14.8 | 14.8 | 20.4 | 15.0
O=C(Nc1nc2ccccc2n1CCOc1ccc(Cl)cc1)c1ccco1 | 90.5* | 17.5 | -8.0 | 33.7 | 23.8 | -11.7
CCN(CC)CCCN(Cc1cc2ccc(C)c(C)c2[nH]c1=O)C(=O)NC1CCCCC1 | 2.8 | 22.5 | -9.4 | 3.3 | 3.4 | 23.3*
CCS(=O)(=O)c1ncc(CO)n1CCc1ccccc1 | 2.5 | 3.3 | 11.1 | -1.8 | 4.4 | -2.7
COc1ccccc1-c1c(C#N)c(SCC(=O)N2CCCC2)nc(C)c1C(N)=O | -12.6 | nt | nt | nt | nt | 8.7
